A selection: hits, their analogues and other compounds. The true share with any hit is near 2.8%.
Six1-Eya2 blk: Six1/Eya2 interaction inhibition; AlphaScreen GST-Six1/His-Eya2 binding, biochemical; active compounds read low; activity change, % (test concentration not listed); 360,000 tested, 0.56% active; in the data active means activity change below about -65%; inconclusive means mostly about -30% to -63%; further: on the % scale 0 is the no-effect control and ±100 the full control effect
Target sequence (O00167 whole entry, looked up): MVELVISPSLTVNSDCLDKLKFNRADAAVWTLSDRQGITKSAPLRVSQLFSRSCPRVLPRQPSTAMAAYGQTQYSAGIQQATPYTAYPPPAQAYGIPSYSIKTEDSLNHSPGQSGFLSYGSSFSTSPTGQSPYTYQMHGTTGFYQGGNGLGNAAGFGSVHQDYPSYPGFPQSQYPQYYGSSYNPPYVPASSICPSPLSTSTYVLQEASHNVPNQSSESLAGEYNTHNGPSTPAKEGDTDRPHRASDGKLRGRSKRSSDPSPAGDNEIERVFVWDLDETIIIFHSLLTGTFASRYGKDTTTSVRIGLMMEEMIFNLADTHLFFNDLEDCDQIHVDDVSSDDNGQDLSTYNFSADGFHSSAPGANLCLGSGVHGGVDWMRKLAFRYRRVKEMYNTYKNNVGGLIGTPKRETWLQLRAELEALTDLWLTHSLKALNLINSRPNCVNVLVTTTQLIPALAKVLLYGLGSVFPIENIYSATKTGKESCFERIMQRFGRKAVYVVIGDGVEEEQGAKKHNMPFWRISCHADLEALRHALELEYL
Target sequence (Q15475 whole entry, looked up): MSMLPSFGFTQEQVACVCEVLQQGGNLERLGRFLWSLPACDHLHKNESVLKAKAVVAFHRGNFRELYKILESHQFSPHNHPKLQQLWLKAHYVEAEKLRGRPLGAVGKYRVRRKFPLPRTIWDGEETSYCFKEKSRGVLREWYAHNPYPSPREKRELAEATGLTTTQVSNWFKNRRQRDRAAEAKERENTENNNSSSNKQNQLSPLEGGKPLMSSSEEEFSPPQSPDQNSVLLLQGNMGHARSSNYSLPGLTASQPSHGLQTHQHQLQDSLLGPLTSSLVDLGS
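Compounds are tested against tagged Six1 and Eya2 proteins bridged by glutathione donor and nickel acceptor beads; after a one-hour incubation at 37 °C without light, AlphaScreen emission is recorded.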
HepG2 tox: HepG2 cytotoxicity, counter-screen for TGF-b inhibitors; Potency, µM (doses to about 46.1 µM), without a hit: top-dose activity change, negative = cytotoxicity, most hits filed as cytotoxic; 410,000 tested, 0.76% active; HepG2 CAGA-GFP viability, ATP luminescence, 18 h; AID 588856; further: potency means the concentration at half of the fitted maximal effect
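CellTiter-Glo luminescence gave cytotoxicity after 18 hours at 37 degrees C. The cells were HepG2 CAGA-GFP in 1% FBS DMEM, stimulated with 500 pg/mL TGF-beta after compound addition. %Activity was normalised to no-cell wells (complete cell-killing) and DMSO (no toxicity), and curves were fitted and classified.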
ATXN2 expr inh: reduces ATXN2 reporter expression in HEK-293 cells. Potency, µM (doses to about 57 µM), for inactives: top-dose activity change, negative = inhibition, usual class: inhibitors. 360,000 tested, 0.72% active. HEK-293 ATXN2-luciferase reporter, luminescence, 24 h; further: potency means the concentration at half of the fitted maximal effect; on the % scale 0 is the no-effect control and ±100 the full control effect; nearly all actives have a fitted effect of over 55% in size
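qHTS (up to 57 uM final) was run with 24 h compound exposure of reporter cells at 37 °C. Each well was multiplexed: SteadyGlo luminescence measured ATXN2-luciferase expression after a fluorogenic Gly-Phe-AFC viability readout (25 uM final).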
ATXN viability: reduces viability in counter-screen for ATXN expression inhibitors; S2 cells (HEK-293 line with an ATXN2-luciferase reporter) viability, CellTiter-Fluor protease fluorescence, 24 h; Potency, µM (highest dose often 56.7 µM), usual class: cytotoxic; 400,000 tested, 0.49% active; AID 651635; further: potency means the concentration at half of the fitted maximal effect; nearly all actives have a fitted effect of over 40% in size
TGFb SMAD3 inh: TGF-b pathway inhibition. AID 588855. HepG2 CAGA-GFP TGF-b/SMAD3 reporter, GFP fluorescence, 18 h; TGF-beta stimulated, 500 pg/mL final. Potency, µM (series often up to 46.1 µM), without a hit: at the highest dose activity, negative = inhibition, hits mostly inhibitors. 410,000 tested, 1.2% active; further: potency means the concentration at half of the fitted maximal effect; on the % scale 0 is the no-effect control and ±100 the full control effect; nearly all actives have a fitted effect of over 65% in size
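HEPG2 CAGA-GFP, 1000 cells/well; 2 h settle, 37 C; cpd via pin tool; TGF-b 500 pg/mL final; 18 h, 37 C; GFP imaging ex488/em500-530; %Activity normalised to -TGF-b and +DMSO controls; CRC fit, curve class.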
CtBP-E1A blk: blocks the CtBP interaction with E1A; AlphaScreen GST-E1A/His-CtBP binding, 1536-well; active compounds read low; activity change, % (no concentration beside the values); 340,000 tested, 0.49% active; AID 651724; in the data active means activity change below about -65%; inconclusive means mostly about -30% to -63%; further: on the % scale 0 is the no-effect control and ±100 the full control effect
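Steps: dispense buffer (Tris pH 8.0, NaCl 300 mM, TCEP 1 mM, BSA, Tween 20); add 5X protein mix (GST-E1A, His-CtBP, 125 nM each); pin 23 nL compound; 2 h at 37 °C, dark; add 5X beads (50 ug/mL); 1 h; read.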
An asterisk follows results filed as active; i = inactive; ? = inconclusive; · = no result shown; ! = not confirmed by another sample. Unless noted, the call rests on the fitted dose curve; in most records, active means well fitted curve in the direction sought with a large enough effect; inconclusive means small, poorly fitted or top-dose-only effect, or another doubt; inactive means no such curve, though single readings can be large; an effect the other way counts as inactive or inconclusive.

SMILES	Six1-Eya2 blk	HepG2 tox	ATXN2 expr inh	ATXN viability	TGFb SMAD3 inh	CtBP-E1A blk
O=[N+]([O-])/C=C\c1ccc(N2CCCC2)c(F)c1	3	-35%	?	?	11µM*	5
COc1ccc(CNC(=O)Cn2c(SCC(=O)Nc3ccc(OC)cc3)nc3ccccc32)cc1	·	-49%	?	?	?	·
Cc1nc2c(=O)[nH]c(=S)[nH]c2[nH]c1=O	-66*	2%	0%	i	0%	-18
COc1cccc(O)c1CN1CCC(C(=O)Nc2ccc(-c3cccc(C)c3)cc2)CC1	-12	13µM*	?	i	?	-9
Oc1ccc(Br)cc1-c1cc(-c2ccccc2Cl)[nH]n1	4	-22%	4%	i	-29%	-2
COc1ccc2c(c1)OC(C)CN(CCNC(=O)c1csc(-c3cccs3)n1)C2 (configuration not stated)	·	·	·	i	·	·
CCOc1ccc(NC(=O)c2ccc(F)c(S(=O)(=O)N(CC)Cc3ccccc3)c2)cc1	·	-28%	·	·	-2%	·
O=S(=O)(c1ccc(Cl)cc1)c1snnc1-c1ccccc1	4	-73%	20µM*	25µM*	14µM*	1
O=C(COC(=O)c1cc([N+](=O)[O-])ccc1N1CCOCC1)Nc1ccc(Cl)cn1	-17	-34%	7.1µM*	?	?	-2
C(=Nc1cnc2ccccc2c1)c1cccnc1	·	9%	·	·	-8%	·
C=C1c2c(Cl)ccc(O)c2C(O)=C2C(=O)[C@]3(O)C(O)=C(C(N)=O)C(=O)[C@@H](N(C)C)[C@@H]3[C@@H](O)[C@H]12	·	·	·	i	·	·
C[C@H](O)C#Cc1ccc2c(c1)O[C@@H](CN(C)Cc1ccc(-c3ccccc3)cc1)[C@H](C)CN([C@@H](C)CO)S2(=O)=O	-17	7.1µM*	20µM*	16µM*	?	-9
Cc1ccc2cc(C3C(C#N)=C(N)Oc4c3ccc3cccnc43)c(=O)[nH]c2c1 (configuration not stated)	-72*	-4%	?	i	?	-94*
c1ccc(-c2nnc(-c3ccccn3)nc2NC2CCCCC2)cc1	-84*	-14%	?	i	?	-95*
CCOC(=O)c1cc(C)n(CCc2ccccc2)c1C	-11	-16%	21%	i	2%	-4
Cc1ccc(OCC(=O)c2cc(C)n(-c3ccccc3)c2C)c([N+](=O)[O-])n1	?	-15%	3.2µM*	i	?	-6
N#C/C(=C\c1ccc(OCc2ccc(C(=O)O)cc2)cc1)C(=O)N1CCOCC1	-1	-20%	8.9µM*	i	-14%	-12
COc1ccccc1NC(=O)COc1ccc(-c2nn(C)c(=O)c3ccccc23)cc1	-19	-1%	?	i	7.9µM*!	3
CC(=O)Nc1cccc(C(=O)/C=C/c2ccc(Br)cc2)c1	5	-38%	?	·	?	-15
CCCOc1cccc(-c2cc(C(=O)N/N=C/c3cccnc3)c3ccccc3n2)c1	7	5%	24%	i	?	-12
COc1cccc(CC2(CO)CCCN(Cc3[nH]c4ccc(C)cc4c3C)C2)c1 (configuration not stated)	-25	-90%	25µM*	?	?	?
N#C/C(=C/c1ccc(Sc2nc3ccccc3[nH]2)o1)c1cccc(Br)c1	-3	0%	?	?	23%	3
CCOc1ccc(CCNC(=O)c2ccc(-c3nc(CSc4ccccc4)c(C)o3)cc2)cc1	·	-6%	-4%	i	1%	·
